“And” between values parts separate entries of the source, which are not always exact repeats. Equal values may be shown once. Records with an inconclusive call do not appear. Entries that show only a call come without a potency. The source made the active and inactive calls. Calls come from the whole dose curve; as a rule, active = well fitted cell-killing curve with a large enough effect in the repeat runs; inconclusive = weak or mixed curves; inactive = no such curve, though single readings can be large or run the other way.
Experiment: qHTS assay to identify small molecule antagonists of the peroxisome proliferator-activated receptor delta (PPARd) signaling pathway - cell viability counter screen (AID 743213); note: nearly all actives have a fitted effect of over 50% in size
Conditions: PPARd-bla HEK293H viability, CellTiter-Glo luminescence, 17 h; series mostly up to 62 µM
From the text: U.S. Tox21 Program National Center for Advancing Translational Sciences [NCATS] NIH Chemical Genomics Center [NCGC] U.S. Environmental Protection Agency [EPA] National Institutes of Environmental Health Sciences [NIEHS] National Toxicology Program [NTP] U.S. Food and Drug Administration [FDA] Tox21 Assay Overview: The peroxisome proliferator-activated receptors (PPARs) are lipid-activated transcription factors of the nuclear receptor superfamily with three distinct subtypes namely PPAR alpha, PPAR delta (PPARd) and PPAR gamma. All these subtypes heterodimerizes with Retinoid X receptor (RXR) and have different physiological functions. […] To identify the compounds that inhibit PPAR-delta signaling, GeneBLAzer PPAR delta UAS-bla HEK293H cell line (Invitrogen, Carlsbad, CA, USA) containing a beta-lactamase reporter gene under the control of an Upstream Activator Sequence (UAS) was used to screen the Tox21 compound library. The cytotoxicity of the Tox21 compound library against the PPARd-bla cell line was tested in parallel by measuring the cell viability using CellTiter-Glo assay (Promega, Madison, WI) in the same wells.
Tox21 Assay Protocol Summary: PPARd-bla cells were dispensed at 3000 cells/5uL/well in 1536-well black wall/clear bottom plates using a Multidrop Combi (Thermo Fisher Scientific, Waltham, MA) dispenser. After the assay plates were incubated at 37 C and 5% CO2 for 5 h, 23 nL of compounds dissolved in DMSO, positive controls or DMSO only was transferred to the assay plate by a Pintool station (Kalypsys, San Diego, CA), followed by addition of 1ul L165041 (300 nM, final concentration in the wells). The assay plates were incubated at 37 C for 17 h, and then 1 uL of LiveBLAzerTM B/G FRET substrate was added using a Bioraptr Flying Reagent Dispenser (FRD) workstation (Beckman Coulter, Indianapolis, IN, USA). The assay plates were incubated at room temperature for 2 h and fluorescence intensity was measured by an Envision plate reader (PerkinElmer, Shelton, CT). For cell viability readout that measures cytotoxicity, 3 ul/well of CellTiter-Glo reagent was added into the assay plates using a Bioraptr FRD. After 30 min incubation at room temperature, the luminescence intensity in the plates was measured using a ViewLux plate reader (PerkinElmer).
Potency is the fitted concentration of half-maximal effect.

SMILES	Potency
CCCCCCCCOC(=O)c1ccc(O)cc1	49 µM (active)
CC(=O)OCC(C)OC(C)=O (stereo not given)	inactive
CSc1ccc2c(c1)C(N1CCN(C)CC1)Cc1ccccc1S2 (stereo not given)	16.8 µM (active)
O=c1[nH]sc2ccccc12	17.4 µM (active)
CCCCCCCCCOC(=O)c1ccc(O)cc1	24.2 µM (active)
[O-][n+]1ccccc1SSc1cccc[n+]1[O-]	0.206 µM (active)
[Cl][Au]([Cl])[Cl]	9.77 µM (active)
CCCCCOC(=O)CCCC	inactive
CC(C)(C)C(=O)OCOC(=O)[C@@H]1N2C(=O)[C@@H](NC(=O)[C@H](N)c3ccccc3)[C@H]2SC1(C)C	inactive
O=C(O)c1c(Cl)cccc1Cl	inactive
CSc1ccc(C(=O)c2[nH]c(=O)[nH]c2C)cc1	inactive
CCCC(C)c1ccccc1O (stereo not given)	inactive
CCCCCCCCCCCCCCCS(=O)(=O)Oc1ccccc1	inactive
CN(C)[C@@H]1C(=O)C(C(N)=O)=C(O)[C@@]2(O)C(=O)C3=C(O)c4c(O)ccc(Cl)c4[C@@H](O)[C@H]3C[C@@H]12	inactive
Oc1ccc(C2(c3ccc(O)cc3)CC3CC2C2CCCC32)cc1 (stereo not given)	23.6 µM (active)
CCCCC(CC)COP(=O)(O)OCC(CC)CCCC (stereo not given)	inactive
CCOc1nc2cccc(C(=O)OC(C)OC(=O)OC3CCCCC3)c2n1Cc1ccc(-c2ccccc2-c2nn[nH]n2)cc1 (stereo not given)	17.4 µM (active)
CCCCCOc1ccccc1/C(=C\SC)n1ccnc1	inactive
CCCCCCC[N+](CC)(CC)CCCCc1ccc(Cl)cc1	inactive
C=CC(=O)OCC(CO)(COC(=O)C=C)COC(=O)C=C	19.6 µM (active) and 13.8 µM (active)

SMILES	Potency
Cc1cc(O)c2ccccc2c1O	10.6 µM (active)
Clc1ccc2n[nH]nc2c1	inactive
O=C1C=CC(=O)N1c1ccc(Cc2ccc(N3C(=O)C=CC3=O)cc2)cc1	34.7 µM (active)
CN(C)c1ccc(C2(c3ccc(N(C)C)cc3)OC(=O)c3cc(N(C)C)ccc32)cc1	inactive
CCC(CN)=C(c1ccccc1)c1ccccc1	13.3 µM (active)
O=C(OC[C@H]1O[C@@H](OC(=O)c2cc(O)c(O)c(OC(=O)c3cc(O)c(O)c(O)c3)c2)[C@H](OC(=O)c2cc(O)c(O)c(OC(=O)c3cc(O)c(O)c(O)c3)c2)[C@@H](OC(=O)c2cc(O)c(O)c(OC(=O)c3cc(O)c(O)c(O)c3)c2)[C@@H]1OC(=O)c1cc(O)c(O)c(OC(=O)c2cc(O)c(O)c(O)c2)c1)c1cc(O)c(O)c(OC(=O)c2cc(O)c(O)c(O)c2)c1	13.2 µM (active)
NC(=O)CC[C@@H]1NC(=O)[C@H](Cc2ccccc2)NC(=O)[C@H](Cc2ccc(O)cc2)NC(=O)CCSSC[C@@H](C(=O)N2CCC[C@H]2C(=O)N[C@@H](CCCN=C(N)N)C(=O)NCC(N)=O)NC(=O)[C@H](CC(N)=O)NC1=O	inactive
O=C1CCCc2c1cc1ccc3cccc4ccc2c1c34	inactive
CC(C)=CCOc1ccc(/C=C/C(=O)c2ccc(OCC=C(C)C)cc2OCC(=O)O)cc1	inactive
CN1CCN(CCC(=O)N2c3ccccc3Sc3ccc(C(F)(F)F)cc32)CC1	16.8 µM (active)
COc1cc(-c2ccc(N=C=O)c(OC)c2)ccc1N=C=O	inactive
CC(=O)S[C@@H]1CC2=CC(=O)CC[C@]2(C)[C@H]2CC[C@@]3(C)[C@@H](CC[C@@]34CCC(=O)O4)[C@H]12	inactive
CC[C@H](c1ccc(O)cc1)[C@@H](CC)c1ccc(O)cc1	inactive
CCCCCCCCCCCC[N+](C)(C)CCCCCCCCCCCC	13.8 µM (active)
COc1cc(/C=C/C(=O)O[C@H]2CC[C@]34C[C@]35CC[C@]3(C)[C@@H]([C@H](C)CCC=C(C)C)CC[C@@]3(C)[C@@H]5CC[C@H]4C2(C)C)ccc1O	inactive
CC(C)(C)C(=O)OCOC(=O)C1N2C(=O)CC2S(=O)(=O)C1(C)C (stereo not given)	inactive
CCCCCCCCCCC=O	inactive
O=Cc1cc(O)ccc1Br	inactive
O=C(Oc1cccc2cccnc12)c1ccccc1	4.22 µM (active)
Oc1ccc(Cl)cc1Sc1cc(Cl)ccc1O	24.5 µM (active)
